27 molecules from the supplement of paper PMC10127200 can be followed below.

Each structure is given as a SMILES string. Counter-ions that a name gives are not always drawn.

In this experiment the test system is DU145. Description: Euclidean distance of Cell Painting phenotypic profile (signed KS, 77 features) to DMSO centroid (dimensionless distance); 5 or 10 uM (library dependent); higher = stronger phenotypic change vs DMSO (phenoactivity). Conditions: 48 h. In outline: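 At 10 or 5 uM, as set by the library, and 0.1% DMSO final, compounds were applied for 48 h to five cancer lines and one healthy fibroblast line. Stained cells were imaged confocally at 20X in 9 fields per well, and Harmony extracted 77 features scored as signed Kolmogorov-Smirnov statistics against vehicle wells on the same plate. Profiles underwent plate-position correction, correlation weighting and replicate averaging at the top dose. Phenoactivity is the Euclidean distance from each such profile to the median vehicle profile.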
`CC[C@H](C)C(=O)O[C@H]1C[C@@H](C)C=C2C=C[C@H](C)[C@H](CC[C@@H]3C[C@@H](O)CC(=O)O3)[C@H]21` [Lovastatin] registered an Euclidean distance of 0.903.
Take `COc1ccccc1O` [Guaiacol]: the Euclidean distance turned out to be 0.891.
In the case of `O=C(O)c1cn(-c2ccc(F)cc2)c2cc(N3CCNCC3)c(F)cc2c1=O` [Sarafloxacin HCl] it was 1.78; in that of `NS(=O)(=O)NCCNc1nonc1/C(=N/O)Nc1ccc(F)c(Br)c1`, 1.07.
In the case of `O=C1C(O)=C([C@H]2CC[C@H](c3ccc(Cl)cc3)CC2)C(=O)c2ccccc21` [Atovaquone] it was 1.08.
Under `C=CC(=O)N1C[C@H](Nc2ncnc3[nH]ccc23)CC[C@@H]1C` stands 1.09; under `CC(C)(C)OC(=O)N[C@H]1CCCCC/C=C\[C@@H]2C[C@@]2(C(=O)NS(=O)(=O)C2CC2)NC(=O)[C@@H]2C[C@@H](OC(=O)N3Cc4cccc(F)c4C3)CN2C1=O` [Danoprevir (ITMN-191)], 1.41.
`Cc1cc(-n2c(=O)[nH]c(=O)n(C)c2=O)ccc1Oc1ccc(SC(F)(F)F)cc1` [Toltrazuril] showed an Euclidean distance of 0.914.
Under `CC(COc1ccccc1Cc1ccccc1)N1CCCCC1` (configuration not stated) [Benproperine phosphate] stands 1.72; under `CCOC(=O)C1=C(COCCN)NC(C)=C(C(=O)OC)[C@@H]1c1ccccc1Cl` [Levamlodipine], 0.684.
In the case of `COc1ccccc1OCC(O)CO` (configuration not stated) [Guaifenesin] it was 1.4; in that of `COCCOC(=O)C1=C(C)NC(C)=C(C(=O)OC(C)C)C1c1cccc([N+](=O)[O-])c1` (configuration not stated) [Nimodipine], 1.08.
In the case of `COC(=O)C1=C(C)NC(C)=C(C(=O)OCCN(C)Cc2ccccc2)C1c1cccc([N+](=O)[O-])c1` (configuration not stated) [Nicardipine HCl] it was 0.897.
With `CC#CC(=O)N1CCC[C@H]1c1nc(-c2ccc(C(=O)Nc3ccccn3)cc2)c2c(N)nccn12` [Acalabrutinib (ACP-196)], the Euclidean distance amounted to 2.19.
In the case of `COc1cc(Nc2ncc(F)c(Nc3ccc4c(n3)N(COP(=O)(O)O)C(=O)C(C)(C)O4)n2)cc(OC)c1OC` [R788 (Fostamatinib) Disodium] it was 2.15.
`CC(C)(C)c1nc(-c2cccc(NS(=O)(=O)c3c(F)cccc3F)c2F)c(-c2ccnc(N)n2)s1` [Dabrafenib Mesylate] came in with an Euclidean distance of 1.47.
In the case of `COc1ccc2cc([C@H](C)C(=O)O)ccc2c1` [Naproxen] it was 1.05.
For `NCCS` [2-Aminoethanethiol], the Euclidean distance was 1.46.
In the case of `Cn1cc(Nc2nccc(N3C[C@H]4CC[C@@H](C3)N4C(=O)[C@@H]3CC3(F)F)n2)cn1` it was 0.715; in that of `CCN(CC)CCOC(=O)c1ccc(N)cc1` [Procaine HCl], 0.744.
Under `O=c1c(O)c(-c2ccc(O)c(O)c2)oc2cc(O)ccc12` [Fisetin] stands 1.17; under `CC(C)NCC(O)COc1ccc(CC(N)=O)cc1` (configuration not stated) [Atenolol], 0.819; under `CO[C@@]1(NC(=O)Cc2cccs2)C(=O)N2C(C(=O)O)=C(COC(N)=O)CS[C@@H]21` [Cefoxitin sodium], 1.51.
Under `CCOC(=O)CCNc1cc(N2CCc3ccccc3CC2)nc(-c2ccccn2)n1` stands 2.35.
The molecule `COC(=O)[C@]12CCC(C)(C)C[C@H]1[C@H]1C(=O)C=C3[C@@]4(C)C=C(C#N)C(=O)C(C)(C)[C@@H]4CC[C@@]3(C)[C@]1(C)CC2` [Bardoxolone Methyl] gave an Euclidean distance of 5.63.
In turn, `Nc1cc(F)ccc1NC(=O)c1ccc(CNC(=O)/C=C/c2cccnc2)cc1` [Tucidinostat (Chidamide)] returned an Euclidean distance of 2.35.
Under `Clc1ccc2c(c1)CCc1cccnc1C2=C1CCNCC1` [Desloratadine] stands 1.51.
